Measured values from PubChem BioAssay AID1159580 (chemical genetic matrix, 2015).
Among all 5,500 compounds or so, about 2,000 (36%) were called active. Roughly 18% stayed inconclusive and do not appear here. Rule as the data show it: active = normalized growth mostly below about 0.91 (no sharp cut-off); inconclusive = no clear call, values can overlap the other calls; inactive = mostly above about 0.92. The list shows a part of the results.

Assay: chemical genetic growth profiling, strain panel (AID 1159580);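 also: tested at 20 µM; growth read once vehicle control cultures reached saturation at 30 °C; 1 = growth at the plate median or of vehicle wells; lower values mean less growth of the strain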
Details: S. cerevisiae deletion strains, growth OD
[1] = locus YDL101C, strain DUN1, hits give low values
[2] = locus YHR030C, strain SLT2, hits give low values
[3] = locus YAL013W, strain DEP1, hits give low values
[4] = locus YBR229C, strain ROT2, hits give low values
[5] = locus YDL134C, strain PPH21, hits give low values
[6] = locus YDR150W, strain NUM1, hits give low values
[7] = locus YEL061C, strain CIN8, hits give low values
[8] = locus YGR078C, strain PAC10, hits give low values
[9] = locus YHR087W, strain rtc3, hits give low values
[10] = locus YJR043C, strain POL32, hits give low values
[11] = locus YJR075W, strain HOC1, hits give low values
[12] = locus YKL190W, strain CNB1, hits give low values
[13] = locus YLR039C, strain RIC1, hits give low values
[14] = locus YLR058C, strain SHM2 (second series), hits give low values
[15] = locus YLR085C, strain ARP6, hits give low values
[16] = locus YLR262C, strain YPT6, hits give low values
[17] = locus YML094W, strain GIM5, hits give low values
[18] = locus YMR219W, strain ESC1, hits give low values
[19] = locus YMR263W, strain SAP30, hits give low values
[20] = locus YNL153C, strain GIM3, hits give low values
[21] = locus YNL298W, strain CLA4 (second series), hits give low values
[22] = locus YNL322C, strain KRE1, hits give low values
[23] = locus YNR030W, strain Alg12, hits give low values
[24] = locus YPL055C, strain LGE1, hits give low values
[25] = locus YPL241C, strain CIN2, hits give low values
[26] = locus YPR135W, strain CTF4, hits give low values

Measured: normalized growth

O=[N+]([O-])c1cc(C(F)(F)F)ccc1Sc1n[nH]c(-c2cc(Cl)cc(Cl)c2)n1
inactive: locus YAR019C, strain CDC15, hits give low values 0.925 | locus YBL105C, strain PKC1, hits give low values 0.954 | locus YBR135W, strain CKS1, hits give low values 0.951 | locus YBR136W, strain MEC1, hits give low values 0.936 | locus YBR160W, strain CDC28, hits give low values 0.935 | locus YDL017W, strain CDC7, hits give low values 0.95 | locus YDL028C, strain MPS1, hits give low values 0.917 | [1] 0.987 | locus YDL108W, strain KIN28, hits give low values 0.94 | locus YDL132W, strain cdc53, hits give low values 0.937 | locus YDR052C, strain DBF4, hits give low values 0.944 | locus YDR054C, strain cdc34, hits give low values 0.896 | locus YDR226W, strain ADK1, hits give low values 0.943 | locus YFL009W, strain cdc4, hits give low values 0.909 | locus YFL029C, strain CAK1, hits give low values 0.929 | locus YFR003C, strain YPI1, hits give low values 0.954 | locus YFR028C, strain CDC14, hits give low values 0.933 | locus YIL147C, strain SLN1, hits give low values 0.929 | locus YJL128C, strain PBS2, hits give low values 0.811 | locus YJR016C, strain ILV3, hits give low values 0.939 | locus YKL193C, strain SDS22, hits give low values 0.94 | locus YMR001C, strain CDC5, hits give low values 0.925 | locus YMR277W, strain FCP1, hits give low values 0.926 | locus YNL006W, strain LST8, hits give low values 0.931 | locus YNL161W, strain CBK1, hits give low values 0.949 | locus YNL207W, strain RIO2, hits give low values 0.948 | locus YNL222W, strain SSU72, hits give low values 0.935 | locus YOL078W, strain AVO1, hits give low values 0.943 | locus YOR329C, strain SCD5, hits give low values 0.939 | locus YPL209C, strain IPL1, hits give low values 0.948 | locus YPR025C, strain CCL1, hits give low values 0.952 | locus YPR106W, strain ISR1, hits give low values 0.944 | locus YPR111W, strain DBF20, hits give low values 0.908 | strain NNK1, hits give low values 0.917 | strain TSCII, hits give low values 0.919
active: locus YDL214C, strain PRR2, hits give low values 0.537 | locus YDR477W, strain SNF1, hits give low values 0.578 | locus YER123W, strain YCK3, hits give low values 0.329 | locus YER133W, strain GLC7, hits give low values 0.716 | locus YFR019W, strain FAB1, hits give low values 0.207 | locus YGR040W, strain KSS1, hits give low values 0.678 | locus YGR052W, strain FMP48, hits give low values 0.541 | locus YGR092W, strain DBF2, hits give low values 0.129 | [2] 0.147 | locus YHR079C, strain IRE1, hits give low values 0.131 | locus YHR082C, strain KSP1, hits give low values 0.231 | locus YHR205W, strain SCH9, hits give low values 0.472 | locus YJL095W, strain BCK1, hits give low values 0.228 | locus YJL157C, strain FAR1, hits give low values 0.15 | locus YJR066W, strain TOR1 (second series), hits give low values 0.203 | locus YJR066W, strain TOR1, hits give low values 0.16 | locus YKL048C, strain ELM1, hits give low values 0.298 | locus YKL067W, strain YNK1, hits give low values 0.426 | locus YKL101W, strain HSL1, hits give low values 0.201 | locus YKL203C, strain TOR2, hits give low values 0.601 | locus YLR113W, strain HOG1, hits give low values 0.223 | locus YLR133W, strain CKI1, hits give low values 0.164 | locus YLR403W, strain SFP1, hits give low values 0.602 | locus YML070W, strain DAK1, hits give low values 0.293 | locus YMR205C, strain PFK2 (second series), hits give low values 0.399 | locus YNL020C, strain ARK1, hits give low values 0.133 | locus YNL183C, strain NPR1, hits give low values 0.497 | locus YNL307C, strain MCK1 (second series), hits give low values 0.14 | locus YOL136C, strain PFK27, hits give low values 0.194 | locus YOR061W, strain CKA2, hits give low values 0.164 | locus YOR119C, strain RIO1, hits give low values 0.673 | locus YOR231W, strain MKK1, hits give low values 0.155 | locus YPL031C, strain PHO85, hits give low values 0.32 | locus YPL153C, strain RAD53, hits give low values 0.26 | locus YPL204W, strain HRR25, hits give low values 0.255 | locus YPL256C, strain CLN2, hits give low values 0.166

Cc1nc(C(F)(F)F)nc(Sc2n[nH]c(-c3cc(Cl)cc(Cl)c3)n2)c1C
inactive: [3] 1.03 | [4] 1.01 | locus YCL061C, strain MRC1, hits give low values 1 | [1] 0.996 | [5] 1.01 | [6] 0.996 | [7] 0.985 | [8] 1.01 | locus YGR229C, strain SMI1, hits give low values 1.01 | [2] 1.02 | [9] 1.03 | [10] 1.01 | [11] 1.02 | [12] 1 | [13] 1.07 | [14] 0.998 | [16] 1.02 | [17] 0.994 | [18] 1.02 | [19] 0.993 | locus YMR307W, strain GAS1, hits give low values 0.988 | [20] 0.995 | [21] 0.966 | [22] 0.995 | [23] 0.974 | [24] 1.03 | [25] 1.07 | [26] 1.17
active: [15] 1.25 [resistant]

O=[N+]([O-])c1cc(C(F)(F)F)ccc1Sc1ccc(Cl)cc1
inactive: [3] 1 | [4] 1.01 | [1] 1 | [5] 0.98 | [6] 0.957 | [7] 1.01 | [8] 1.01 | [2] 0.901 | [9] 1.01 | [10] 1 | [11] 1.02 | [12] 1.01 | [13] 0.928 | [14] 1 | [16] 0.967 | [17] 0.97 | [18] 1.01 | [19] 1.01 | [20] 1.02 | [21] 0.995 | [22] 0.996 | [23] 0.978 | [24] 1.04 | [25] 0.967 | [26] 0.97
active: [15] 0.757
